Assay outcomes from PubChem BioAssay.
Sa ugtP lethal – growth inhibition of ugtP-null S. aureus, primary screen, RN4220 ugtP deletion, OD600; 16 h; growth inhibition, % (no concentration beside the values); 330,000 compounds, 0.54% hits; in the data active = growth inhibition above about 68%;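 note: plate controls were untreated wells for no effect and antibiotic for full effect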
PrP 5UTR inh – inhibition of PrP 5' UTR reporter expression | inhibition, % (no concentration beside the values) | AID 488862, 2010 | 340,000 compounds, 0.35% hits | cell-based PrP 5' UTR mRNA reporter, plate reader; in the data active = inhibition above about 52%; note: 0 = median of the neutral control wells
Sa RN4220 lethal – growth inhibition of S. aureus RN4220, primary screen, OD600. 16 h. inhibition, % (concentration not given with the values). 330,000 compounds, 0.33% hits. AID 1259311, 2017; in the data active = inhibition above about 85%;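 note: plate controls were untreated cells for no effect and reference antibiotic for full effect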
CCHF vOTU inh – CCHFV vOTU protease inhibitors, primary screen, biochemical, Pep-AMC substrate, fluorescence; 370,000 compounds, 0.55% hits; inhibition, % at 11.5 µM; in the data active = inhibition above about 30%; note: 0% = vehicle wells with enzyme and 100% = no enzyme wells
PfHsp40 yeast – rescue of yeast from PfHsp40 toxicity, primary screen, S. cerevisiae, ATP luminescence | S. cerevisiae expressing PfHsp40, growth rescue | growth rescue, % at 12.5 µM | 340,000 compounds, 0.68% hits | AID 504582, 2011; in the data active = growth rescue above about 28%, passing the limit was not always enough;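 note: yeast W303a lacking pdr1 and pdr3 grown in galactose medium; growth measured after three days at 30 °C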
PrPC TRFRET – inhibitors of human cell surface prion protein PrPC, primary screen, cell-based, TR-FRET | Major prion protein (Homo sapiens), P04156 | TR-FRET read-out | inhibition, % at 13.8 µM | 370,000 compounds, 0.43% hits | AID 720596, 2013; in the data active = inhibition above about 24%; note: 0% = median of the test wells and 100% = reference compound wells
PrPC TRFRET cf – confirmation of inhibitors of cell surface human prion protein, confirmation, cell-based, TR-FRET; inhibition, % at 13.8 µM; shares compounds with PrPC TRFRET; cell surface PrPC level; 1,500 compounds, 65% hits; in the data active = inhibition above about 25%
LD9 cytotox – cytotoxicity in LD9 cells, cytotoxicity control for cell surface PrPc inhibitor project, cell-based, luminescence, high throughput. inhibition, % at 13.8 µM. luminescence viability. shares compounds with PrPC TRFRET. 1,500 compounds, 29% hits; in the data active = inhibition above about 9.5%
* hit, by the source's call; nt = no result shown. An excerpt weighted towards active compounds, which were near 2.1% of everything screened.

SMILES	Sa ugtP lethal	PrP 5UTR inh	Sa RN4220 lethal	CCHF vOTU inh	PfHsp40 yeast	PrPC TRFRET	PrPC TRFRET cf	LD9 cytotox
O=C(COc1cccc2cccnc12)Nc1cccc(S(=O)(=O)N2CCCC2)c1	-19	3	-4	14	0	31*	5	0
Cc1cc2cc(CNS(=O)(=O)c3ccccc3)ccc2n1C	-2	-32	-2	3	4	35*	29*	-5
Cc1nnc(NN=Cc2ccc([N+](=O)[O-])cc2)n1N	4	nt	8	nt	nt	nt	nt	nt
COc1cccc(NC(=O)CCC2CCN(C(=O)C3CC=CCC3)CC2)c1 (stereo not drawn)	-7	-8	-2	-10	0	29*	8	-3
CCCCCCC1C(C#N)=C(N)OC2=C1C(=O)CC(C)(C)C2 (stereo not drawn)	-4	-16	8	4	1	-5	nt	nt
Cc1nn(C)c(C(=O)NN=Cc2ccccn2)c1[N+](=O)[O-]	0	nt	3	nt	nt	nt	nt	nt
CC(C)(C)NC(=O)C(c1ccncc1)N(Cc1ccc(F)cc1)C(=O)c1ccc(-c2ccccc2)[nH]1 (stereo not drawn)	1	-6	4	12	66*	27*	15	-4
CCN(CC)c1ccc(C=CC(=O)C2C(=O)C=C(C)OC2=O)cc1 (stereo not drawn)	4	nt	14	nt	nt	nt	nt	nt
O=S(=O)(Nc1ccncc1)c1cc(Cl)c(Cl)cc1Cl	4	-12	0	-3	-2	43*	8	-4
COc1cc2cc(Br)cc(Br)c2nc1C	11	-6	9	13	2	63*	89*	-3
O=C(C=Cc1ccccc1)N1CCC(Cc2ccccc2)CC1	-10	nt	1	nt	nt	nt	nt	nt
CCOc1ccc(NC(=O)Nc2ccc(Cc3ccncc3)cc2)cc1	18	9	6	-4	1	33*	29*	4
N#CC(C#N)=NNc1ccc(-n2ccc(C(F)(F)F)n2)cc1	nt	-9	nt	9	186*	32*	43*	39*
CC(=O)c1ccc2c(c1)C1C(Cl)C(Sc3ccccc3[N+](=O)[O-])CC1C(C(=O)O)N2 (stereo not drawn)	-21	-12	13	-5	2	-5	nt	nt
CCN(CC)C(=O)NC1CC2c3cccc4[nH]cc(c34)CC2N(C)C1 (stereo not drawn)	3	nt	4	nt	nt	nt	nt	nt
COCCN(CCOC)C(=O)CC(=O)N(CCOC)CCOC	5	2	3	2	0	28*	7	-1
COC(=O)c1ccc(NC(=O)c2nc(S(=O)(=O)Cc3cccc(C)c3)ncc2Cl)cc1	nt	-4	nt	9	-2	84*	46*	96*
Nc1nnc(SCC(=O)c2ccco2)s1	-3	-22	-1	1	0	4	nt	nt
O=C(Nc1ccc2c(c1)OCO2)c1cc(C2CCCCN2S(=O)(=O)c2cccs2)on1 (stereo not drawn)	nt	nt	nt	-1	nt	57*	48*	2
CCC(=O)N1CCc2cc(Br)cc(S(=O)(=O)N(C)c3ccc(OC)cc3OC)c21	3	-1	7	14	1	30*	6	-5
O=C(Nc1ccc(N2CCN(C(=O)c3ccco3)CC2)cc1)c1ccc2c(c1)OCO2	8	-12	3	-2	0	25*	15	3
CCC[C@@H](CN1CCC[C@H]1CN1C(N)=NC[C@@H]1Cc1ccccc1)N1C[C@@H](Cc2ccccc2)N(CCc2ccc(Cl)c(Cl)c2)C1=N	nt	-15	nt	4	1	2	nt	nt
Cc1cc(NC(=O)CCC(=O)N(c2ccccc2)C(C(=O)NC2CCCC2)c2ccccc2)no1 (stereo not drawn)	2	-17	-1	18	-1	35*	52*	-3
O=C(c1ccc(CSc2nc3ccncc3[nH]2)cc1)N1CCN(c2cccc(Cl)c2)CC1	-1	-5	-4	26	-1	31*	40*	9.4*
COc1ccc(-c2ccc(SCC(=O)Nc3nccs3)nn2)cc1OC	0	24	3	-22	0	29*	38*	-6
SMILES	Sa ugtP lethal	PrP 5UTR inh	Sa RN4220 lethal	CCHF vOTU inh	PfHsp40 yeast	PrPC TRFRET	PrPC TRFRET cf	LD9 cytotox
CCOc1ccc(N=C2NC(=O)S/C2=C\c2ccc(N(C)C)cc2)cc1	15	-37	12	-5	0	-3	nt	nt
COc1ccc(S(=O)(=O)NCc2ccc3c(c2)cc(C)n3C)cc1	-5	-26	-12	7	2	38*	41*	-2
CC(=O)c1sc(NC(=O)C(C)(C)C)nc1C	-6	-5	-5	4	0	26*	27*	1
CCc1nnc(NN=Cc2ccccc2F)n1N	3	nt	13	nt	nt	nt	nt	nt
CC(C(=O)Nc1ccccc1N1CCOCC1)N1C(=O)C2CC=CCC2C1=O (stereo not drawn)	1	nt	8	nt	nt	nt	nt	nt
Cc1ccccc1NC(=S)NN=CC(C)c1ccccc1 (stereo not drawn)	6	nt	7	nt	nt	nt	nt	nt
COc1cc(N2C(=O)NC3CC2(C)Oc2ccccc23)cc(OC)c1OC (stereo not drawn)	1	-13	2	4	-2	33*	3	-7
COc1cc(C=NNc2nncn2N)ccc1OC(C)=O	2	nt	4	nt	nt	nt	nt	nt
CCCN(Cc1cc2cc(C)ccc2[nH]c1=O)C(=O)c1cccc(OC)c1	-1	8	-2	12	0	6	nt	nt
Cn1c(=O)cc(OCCCC(=O)Nc2cc(-c3ccncc3)ccn2)c2ccccc21	nt	nt	nt	nt	nt	27*	35*	13*
O=C1COc2cc(O)ccc21	1	-6	1	5	-1	28*	16	-1
C=C(C)CNC(=S)NN=C(C)c1ccc(-n2ccnc2)cc1	9	nt	7	nt	nt	nt	nt	nt
CC(C)(C)C(=O)/C(=C/c1ccncc1)n1cncn1	3	-3	5	-3	-1	34*	1	44*
O=C1C(=O)N(CCCn2ccnc2)C(c2ccc(Br)cc2)/C1=C(\O)c1ccc2c(c1)OCCO2 (stereo not drawn)	-6	-15	-4	23	1	16	nt	nt
COc1cc(NC(=O)c2cc(-c3ccc4c(c3)OCO4)on2)cc(OC)c1OC	-12	-16	6	16	0	12	nt	nt
COc1ccccc1C1C2=C(N=c3sc(=Cc4cccc(OCC(=O)O)c4)c(=O)n31)c1ccccc1CC2 (stereo not drawn)	20	nt	7	nt	nt	nt	nt	nt
CCOC(=O)c1sc(NC(=O)Nc2ccccc2)cc1C	-20	-70	1	10	1	35*	25*	22*
Cc1ccc(C)c(NC(=O)c2cc3ccccc3o2)c1	-4	-50	-1	5	1	7	nt	nt
COc1ccccc1Oc1ccc2c(c1)C(=O)N(CC1CCCO1)C2=O (stereo not drawn)	7	-27	4	-13	0	47*	1	-4
CCCCCn1c(=O)c(C(=O)Nc2ccccc2Cl)c(O)c2ccccc21	23	-31	5	0	0	-3	nt	nt
COC(=O)C(C)C1C[C@]1(C)C(NC(=O)OCc1ccccc1)c1ccccc1 (stereo partly drawn)	8	nt	5	nt	nt	nt	nt	nt
